In PubChem BioAssay:

These compounds were tested against NADPH oxidase 5 (Homo sapiens) (UniProt Q96PH1) (assay: compounds shifting NOX5 Amplex Red fluorescence – cell-based, HEK293-NOX5, NOX inhibitor project, primary screen (AID 1161)). Details: HEK293-NOX5, ionomycin, 45 min, higher = more signal.
NADPH oxidase 5 (Homo sapiens), sequence (Q96PH1 whole entry, looked up): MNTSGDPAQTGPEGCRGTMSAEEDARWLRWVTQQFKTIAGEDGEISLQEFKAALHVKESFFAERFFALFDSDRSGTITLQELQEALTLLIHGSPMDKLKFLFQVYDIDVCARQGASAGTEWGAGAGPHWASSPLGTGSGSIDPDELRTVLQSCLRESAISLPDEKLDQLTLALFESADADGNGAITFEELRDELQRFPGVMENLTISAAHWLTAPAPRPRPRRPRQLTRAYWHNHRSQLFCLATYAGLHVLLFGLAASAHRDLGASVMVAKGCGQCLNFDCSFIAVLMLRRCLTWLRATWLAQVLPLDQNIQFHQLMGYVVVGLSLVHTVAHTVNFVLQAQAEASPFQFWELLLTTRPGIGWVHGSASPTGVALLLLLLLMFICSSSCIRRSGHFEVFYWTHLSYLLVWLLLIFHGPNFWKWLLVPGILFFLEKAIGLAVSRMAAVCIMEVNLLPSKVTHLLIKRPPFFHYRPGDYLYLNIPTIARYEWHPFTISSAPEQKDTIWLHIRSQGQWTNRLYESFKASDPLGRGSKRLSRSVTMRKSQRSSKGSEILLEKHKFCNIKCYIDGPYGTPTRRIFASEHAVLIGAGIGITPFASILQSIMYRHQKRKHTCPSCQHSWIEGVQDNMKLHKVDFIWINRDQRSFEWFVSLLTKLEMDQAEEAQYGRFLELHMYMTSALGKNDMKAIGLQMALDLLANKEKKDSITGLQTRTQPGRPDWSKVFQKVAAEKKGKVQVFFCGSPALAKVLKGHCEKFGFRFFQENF
For `C=CCN1C(=O)[C@]2(O[C@H](CCO)[C@@H]([Si](C)(C)c3ccc(OC)cc3)[C@@H]2C)c2cc(N3C(=O)c4cccc5cccc3c45)ccc21`, the z-score was 0.0361.
In the case of `C[N+](C)(C)CCCCNC(=O)[C@H]1C[C@H]2C(=O)N[C@@H](Cc3ccccc3)C(=O)N2[C@H]1c1ccc(O)cc1`, the z-score is reported as -2.42.
`COC(=O)[C@@]1(Cc2ccc(F)cc2)[C@H]2c3cc(C(=O)N4CCCC4)n(Cc4cc(C)n(C)n4)c3C[C@H]2CN1C(=O)c1ccccc1` gave a z-score of -0.196.
`Cc1ccc(S[C@]2(C(=O)NCC(F)(F)F)CC(=O)N(C(C)C)[C@@H]2c2ccc(CO)cc2I)cc1` was tested, and the z-score was 1.5.
`CO[C@H]1O[C@H](CO)[C@@H](OC(=O)Nc2ccc(Br)cc2)[C@H](OC(=O)c2cc3ccccc3[nH]2)[C@H]1OC(=O)c1cc2ccccc2[nH]1` gave a z-score of -2.04.
In the case of `COc1ccc(CCNC(=O)[C@@]2(Sc3ccc(C)cc3)CC(=O)N(C3CCCCC3)[C@@H]2c2ccc(CO)cc2I)cc1`, the z-score is reported as 2.1.
With `CC(C)c1ccc(NN2C(C(O)c3cc(C(F)(F)F)cc(C(F)(F)F)c3)C=CC3C(=O)N(c4ccccc4)C(=O)C32)cc1` (stereo not given) the z-score was -4.2.
In the case of `COc1ccc([C@H]2OC[C@@H]3CC4(CC=CC4)C(=O)N32)cc1`, the z-score is reported as 0.291.
`CN1C(=O)C2C=CC(C(O)C3CC=CCC3)N(NC(=O)OC(C)(C)C)C2C1=O` (stereo not given) gave a z-score of -0.716.
In the case of `N#Cc1ccc(NN2C(C(O)c3c(F)cccc3Cl)C=CC3C(=O)N(c4ccccc4)C(=O)C32)cc1` (stereo not given), the z-score is reported as -2.98.
`CCOC(=O)C1=CCC(c2ccccc2)N(S(=O)(=O)CC[Si](C)(C)C)C1` (stereo not given) showed a z-score of -0.179.
`O=C1OCCC/C=C\[C@H]2OC34C=CCN(CCN5CCOCC5)C(=O)[C@H]3N(CCCO)C(=O)[C@@H]4C12` (stereo not given in full) gave a z-score of 2.27.
`COc1cc2c(cc1O)C=[N+](Cc1cccc(OC(F)(F)F)c1)CC2` gave a z-score of -3.06.
Work on `COc1ccc(C(=O)Nc2cccc(CN3C(=O)[C@]4(O[C@H](CCO)[C@@H]([Si](C)(C)c5ccc(OC)cc5)[C@@H]4C)c4ccccc43)c2)cc1` yielded a z-score of -3.1.
Work on `CCCCCN1CC=CC23O[C@@H]4/C=C\CCCOC(=O)C4[C@H]2C(=O)N(C(CO)C(C)C)[C@@H]3C1=O` (stereo not given in full) yielded a z-score of 2.17.
In the case of `O=C1O[C@H](c2ccccc2)[C@H](c2ccccc2)N2[C@H]1[C@@H](C(=O)NC[C@H](O)c1ccccc1)[C@]1(C(=O)Nc3ccccc31)[C@H]2c1ccc(OCCO)cc1`, the z-score is reported as 1.34.
With `CCOC(=O)[C@H]1CC=C2CC1C(=O)N1CCC[C@@H]1[C@@H]2O[Si](C)(C)C(C)(C)C` (stereo not given in full) the z-score was -3.9.
`CCN(CC)c1ccc(N2CC=CC34O[C@@H]5/C=C\CCCOC(=O)C5[C@H]3C(=O)N(CCO)[C@@H]4C2=O)cc1` (stereo not given in full) showed a z-score of 0.733.
`COCCOC(=O)N1C(=O)[C@@]2(c3cc(C#CC4=CCCCC4)ccc31)[C@H](C(=O)Nc1nc3ccccc3s1)[C@H]1C(=O)O[C@H](c3ccccc3)[C@H](c3ccccc3)N1[C@@H]2c1ccc(OCCO)cc1` showed a z-score of 0.468.
With `CN1C(=O)C2C=CC(C(O)c3ccc(I)cc3)N(N3CCCCC3)C2C1=O` (stereo not given) the z-score was -1.63.
`CC1CC/C=C\[C@H]2OC34C=CCN(c5ccc(Cl)cc5)C(=O)[C@H]3N(CCO)C(=O)[C@]4(C)C2C(=O)O1` (stereo not given in full) showed a z-score of 3.16.
In the case of `COCCOC(=O)N1C(=O)[C@@]2(c3cc(C#Cc4ccc(OC)cc4)ccc31)[C@H](c1ccc(O)cc1)N1[C@H](c3ccccc3)[C@H](c3ccccc3)OC(=O)[C@H]1[C@@H]2C(=O)NC[C@H](O)c1ccccc1`, the z-score is reported as 1.1.
In the case of `COc1ccc([Si](C)(C)[C@H]2[C@H](CCn3cc([C@H](O)c4ccccc4)nn3)O[C@@]3(C(=O)N(Cc4cccc(N5CCOC5=O)c4)c4ccccc43)[C@@H]2C)cc1`, the z-score is reported as 2.28.
`CN1C(=O)C2C=CC(C(O)C3=C[C@H]4C[C@@H](C3)C4(C)C)N(Nc3ccccc3)C2C1=O` (stereo not given in full) was tested, and the z-score was -2.99.
`CC(=O)NCCCC[C@@H]1NC(=O)[C@@H]2C[C@H](C(=O)NCCCCN(C)C)[C@H](c3cccc(OCCO)c3)N2C1=O` gave a z-score of -0.205.
`COc1ccc(CCNC(=O)[C@@]2(C)c3ccccc3C(=O)N(Cc3cc(F)cc(C(F)(F)F)c3)[C@H]2c2ccc(CO)cc2)cc1` was tested, and the z-score was -1.5.
Compound `C=CCOC(=O)[C@H]1[C@@H]2C(=O)O[C@@H](c3ccccc3)[C@@H](c3ccccc3)N2[C@@H](c2ccc(OCCOC(=O)[C@@H]3C[C@@H]4C(=O)N[C@@H](CCCC[N+](C)(C)C)C(=O)N4[C@@H]3c3ccc(O)cc3)cc2)[C@]12C(=O)Nc1ccccc12` has a z-score of 1.41.
`O=C1OCCC/C=C\[C@H]2OC34C=CCN(Cc5ccccc5)C(=O)[C@H]3N(CCCCCCO)C(=O)[C@@H]4C12` (stereo not given in full) was tested, and the z-score was 1.88.
`C=C(CCCC)C(=O)CC[C@H](OC(C)=O)c1cccc(OCCO)c1` was tested, and the z-score was -2.8.
`CC(C)N1C(=O)[C@@]2(Cc3ccccc31)c1ccccc1C(=O)N(C1CCCCC1)[C@H]2c1ccc(CO)cc1` showed a z-score of -0.638.
Compound `COCCOC(=O)N1C(=O)[C@@]2(c3cc(C#CC4(O)CCCCCC4)ccc31)[C@H](c1ccc(O)cc1)N1[C@H](c3ccccc3)[C@H](c3ccccc3)OC(=O)[C@H]1[C@@H]2C(=O)Nc1nc2ccccc2s1` has a z-score of 1.07.
`O=C1O[C@@H](c2ccccc2)[C@@H](c2ccccc2)N2[C@@H](c3ccccc3OCCO)[C@]3(C(=O)Nc4ccc(C#CC5=CCCCC5)cc43)[C@@H](C(=O)Nc3nc4ccccc4s3)[C@H]12` gave a z-score of 1.59.
`C=CCOC(=O)[C@@H]1[C@H]2C(=O)O[C@H](c3ccccc3)[C@H](c3ccccc3)N2[C@H](c2ccc(OCCOC(=O)[C@@H]3C[C@@H]4C(=O)N5CCC[C@H]5C(=O)N4[C@@H]3c3ccc(O)cc3)cc2)[C@@]12C(=O)Nc1ccc(I)cc12` gave a z-score of 1.69.
Work on `C=CCNC(=O)[C@H]1[C@@H]2C(=O)O[C@@H](c3ccccc3)[C@@H](c3ccccc3)N2[C@@H](c2ccc(OCCO)cc2)[C@]12C(=O)N(C(=O)OCCOC)c1ccccc12` yielded a z-score of -1.51.
`COc1ccc(C(=O)O[C@H]2CC[C@]3(C)C4=C(CCC3C2(C)C)[C@]2(C)CC[C@H]([C@H](C)CCCC(C)C)[C@@]2(C)CC4)cc1` (stereo not given in full) was tested, and the z-score was 0.467.
